HCV inhibitor = blocks hepatitis C virus; AID 651820; Potency, µM (series often up to 41.8 µM), for the others: at the top dose activity change, negative = inhibition, hits mostly inhibitors; Huh7.5.1 HCVcc-Cre infection, luciferase reporter, 44 h; hit rate 3.4% among 340,000; active = well fitted inhibition curve with a large enough effect; inconclusive = small, poorly fitted or top-dose-only effect, or another doubt; inactive = no such curve, though single readings can be large or run the other way; note: potency is the fitted concentration of half-maximal effect
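Seed cells (1,000/well) for 4 h; treat with compound and infect with HCVcc-Cre, moi about 0.5. Incubate 44 h, then detect luciferase activity.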
HCMV inh = blocks human cytomegalovirus replication; HFF cells, HCMV-luciferase reporter, 72 h; stronger effect = lower value; hit rate 4.5% among 410,000; activity change, negative = inhibition, % at 57.5 µM; in the data active = activity change below about -60%; inconclusive = no clear call, values can overlap the other calls; inactive = above about -39%
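Cell-based, HFFs, 1000 cells/well, 16 h 37C; cpds in DMSO + HCMV-luc, MOI 1 PFU/cell; 72 h 37C; OneGlo luminescence after 5 min RT; norm. to buffer vs Salinomycin 10uM.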
MARV entry inh = inhibitors of Marburg virus binding or cell entry. Marburg virus pseudotyped entry inhibition, cell reporter. Potency, µM (titrated, usually from 37.8 µM), for the others: at the top dose activity change, negative = inhibition, most hits filed as inhibitors. hit rate 1.8% among 300,000. AID 540276; calls by dose curve; tested in HEK293 cells; note: potency is the fitted concentration of half-maximal effect
FMDV inh = foot and mouth disease virus antiviral activity; Potency, µM (series often up to 57.9 µM), for the others: at the highest dose activity change, negative = inhibition, hits mostly inhibitors; FMDV antiviral cell-based qHTS; hit rate 1.2% among 410,000; AID 1159524; calls by dose curve; tested in HEK293T cells; note: read-out not given here; potency is the fitted concentration of half-maximal effect; nearly all actives have a fitted effect of over 45% in size
LASV entry inh = blocks Lassa virus binding to or entry into cells; hit rate 1.2% among 300,000; Potency, µM (series often up to 37.9 µM), for inactives: at the highest dose activity change, negative = inhibition, usual class: inhibitors; Lassa virus pseudotype entry inhibition, cell reporter; calls by dose curve; tested in HEK293 cells; note: potency is the fitted concentration of half-maximal effect; nearly all actives have a fitted effect of over 50% in size
An asterisk follows results filed as active; ? = inconclusive; nt = no result shown; + = active, no number; [ ] = another dose, or the depositor's remark. In the library only some 7.9% were active in any assay of this set; here they are far more common. % is set by controls: 0 for no effect and ±100 for the full control effect.

SMILES | HCV inhibitor | HCMV inh | MARV entry inh | FMDV inh | LASV entry inh
COC(=O)C1=C(C)NC(=O)/C1=C\c1cc(C)n(-c2ccccc2C)c1C | ? | -28 | -4% | -1% | ?
CCN(c1ccccc1)S(=O)(=O)c1cccc(C(=O)N(C)CCOc2ccccc2)c1 | ? | -25 | -28% | -4% | ?
Cc1cc(C(=O)CSc2nnc(-c3ccc(Cl)cc3)n2C)c(C)n1CC1CCCO1 (stereo not given) | -20% | 27 | -5% | -28% | -16%
CCN(CC)S(=O)(=O)c1cccc(C(=O)NC(Cc2c[nH]c3ccccc23)c2nnc3n2CCC3)c1 (stereo not given) | 32% | -61* | -1% | -2% | ?
CCN1C/C(=C/c2cccc([N+](=O)[O-])c2)C(=O)/C(=C/c2cccc([N+](=O)[O-])c2)C1 | ? | -103* | 15µM* | 3.5µM* | 2.8µM*
O=C(Nc1ccc(N2CCOCC2)cc1)c1cccc(S(=O)(=O)N2CCCC2)c1 | 6.3µM* | nt | 0% | -29% | 0%
CN1CCN(C(c2ccc(Cl)cc2)c2cc(Cl)c3cccnc3c2O)CC1 (stereo not given) | ? | 264 | ? | -3% | 10µM*
COc1ccc(OC)c(/C=C/C(=O)Nc2cccc(S(=O)(=O)NC3=NCCCCC3)c2)c1 | ? | -18 | nt | -2% | nt
COc1ccc(-c2nc(NC(=O)c3cc(C(C)(C)C)nn3C)sc2C)cc1 | 5.6µM* | nt | 9.2µM* | 28µM* | ?
CCCCCC(=O)N1C[C@@H](n2cc(C3CC3)nn2)[C@H](O)C[C@H]1c1ccccc1 | nt | nt | nt | nt | 13%[46.1 µM]
COc1cccc(NC(=O)C(=O)NCC(c2ccc3c(c2)OCO3)N2CCOCC2)c1 (stereo not given) | nt | 73 | nt | 30% | 20%[46.1 µM]
O=C(Cc1csc(NC(=O)Nc2ccc(Cl)cc2)n1)NC1CCCC1 | 7.1µM* | ? | ? | -10% | -27%
OC(CNCc1ccccc1)c1ccccc1 (stereo not given) | -19% | 2 | -26% | -3% | ?
Cc1nc2ccccc2c2oc(C(=O)NCCN3CCCCC3C)cc12 (stereo not given) | ? | 5 | 21µM* | -21% | 6%
Cc1ccc(NC(=O)Nc2ccc([N+](=O)[O-])cc2)nc1 | -1% | -70* | -15%[46.1 µM] | 34% | ?
COC(=O)c1ccccc1NC(=O)c1sc2nc(C)cc(C)c2c1NC(=O)c1ccccc1Cl | nt | -2 | ? | -21% | -10%[46.1 µM]
CC(C)(C)NC(=O)CSc1nc2ccc(NC(=O)CSc3nnnn3Cc3ccccc3)cc2s1 | 2µM* | -77* | 8.9µM* | 14µM* | ?
Cc1ccc(S(=O)(=O)c2cn(CC(=O)Nc3ccc4c(c3)OCO4)c3ccccc3c2=O)cc1C | nt | 12 | 0%[46.1 µM] | 20% | -4%[46.1 µM]
Cc1ccc(C)c(C(=O)CSc2n[nH]c(-c3ccncc3)n2)c1 | -9% | -33 | -8% | -7% | -2%
O=c1[nH]c2ccccc2c2ccccc12 | 14µM* | 16 | ? | -3% | 15%
COCCn1c(C)cc(C(=O)CSc2nnc(C)s2)c1C | -14% | ? | ? | 7.9µM* | ?
Cc1ccc(NS(=O)(=O)c2ccccc2)c2c1CC(C)(C)O2 | 10µM* | -16 | ? | 12% | ?
COc1ccccc1CCC(=O)Nc1ccc2c(c1)c(=O)n(C)n2Cc1ccc(F)cc1 | nt | 12 | nt | -29% | nt
COc1ccccc1-c1noc(-c2ccc(NC3CCCC3)c([N+](=O)[O-])c2)n1 | nt | 94 | -12%[46.1 µM] | 51% | -11%[46.1 µM]
CCOC(=O)C(=N/O)/C(C)=N/NC(=O)C(=O)Nc1ccc(Cl)cc1 | 11µM* | -37 | nt | ? | nt
SMILES | HCV inhibitor | HCMV inh | MARV entry inh | FMDV inh | LASV entry inh
O=C1N=C(N2CCOCC2)S/C1=C\c1ccc(-c2ccccc2Cl)o1 | -11% | 20 | ? | 9% | -1%
CC1CCC2(CC1)NC(=O)N(NC(=O)CCl)C2=O (stereo not given) | -7% | -63* | -20%[46.1 µM] | -3% | 6%
COc1ccc(NC(=O)c2cc3c(Cl)nc4ccccc4c3s2)cc1OC | ? | -83* | ? | ? | -10%
CC(C)=CCC12CC3[C@@H](O)C(C(=O)c4ccccc4)(C1=O)C(=O)C(CC=C(C)C)(C2=O)C3(C)C (stereo not given in full) | nt | nt | -26%[14.2 µM] | nt | ?
COc1ccc(NC(=O)C2CCCN(c3nnc(C)c4c(C)n(-c5ccccc5)nc34)C2)cc1Cl (stereo not given) | nt | -90* | nt | -28% | ?
CCOC(=O)C1CCN(c2cc3c(cc2NC(=O)c2ccccc2Cl)n(C)c(=O)n3C)CC1 | ? | 10 | ? | -29% | 2.5µM*
